Six molecules from PubChem BioAssay (NCI) can be followed below.

About 83,000 compounds went through this panel and 20% of them were active in at least one assay; those are over-represented in the sample as a whole.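 Method: cells in 96-well plates; compound added at one concentration; 48 h incubation; percent growth measured; values under 10 scored active.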 A number with no mark means an inactive call. Active and inactive are the calls of the source.

Among the test systems are HCT-15 colon; HT29 colon; SNB-75 CNS; SNB-19 CNS; U251 CNS; PC-3 prostate; SK-MEL-5 melanoma; UACC-62 melanoma; LOX IMVI melanoma; SK-MEL-28 melanoma; SK-MEL-2 melanoma; EKVX NSCLC; SN12C renal; UO-31 renal; TK-10 renal; ACHN renal; CAKI-1 renal; A498 renal; CCRF-CEM leukemia; MOLT-4 leukemia.
Common to all, as to assay: NCI-60 one-dose screen, 48 h (100 = growth as untreated, 0 = no growth, -100 = all killed)
Conditions in all cases: 10 µM

For `O=C(CNc1nc(-c2ccccc2)cs1)Nc1cccc([N+](=O)[O-])c1`, the growth in the assay with HCT-15 colon was -79.4% (active); in the assay with HT29 colon, -61.6% (active); in the assay with SNB-75 CNS it was -36.5% (active); in the assay on SNB-19 CNS, -88.1% (active); in the assay with U251 CNS it was -62.6% (active); with PC-3 prostate it was -18.5% (active). Also, the growth with SK-MEL-5 melanoma was -100% (active); in the assay with UACC-62 melanoma it was -84% (active); in the assay on LOX IMVI melanoma it was -100% (active); with SK-MEL-28 melanoma it was -84.9% (active); in the assay on SK-MEL-2 melanoma, -79.9% (active); in the assay with EKVX NSCLC it was -97.1% (active). Besides, the growth with SN12C renal was -77.8% (active); in the assay with UO-31 renal, -95.7% (active); with TK-10 renal, -92.2% (active); in the assay on ACHN renal, -100% (active); with CAKI-1 renal, -88.9% (active); in the assay with A498 renal it was -88.1% (active). Also, the growth with CCRF-CEM leukemia is 0.432% (active); in the assay on MOLT-4 leukemia, 0.799% (active).
As for `C/C(=N\N=C\c1ccc(Cl)c([N+](=O)[O-])c1)c1ccc2c(c1)Nc1ccccc1S2`, the growth was 50.8% with HCT-15 colon; 35.5% in the assay with HT29 colon; 109% with SNB-75 CNS; 31.2% with SNB-19 CNS; -35% (active) in the assay with U251 CNS; 13.5% with PC-3 prostate. For the same molecule, the growth in the assay with SK-MEL-5 melanoma is 38.8%; with UACC-62 melanoma, 38.8%; in the assay on LOX IMVI melanoma it was 37.2%; in the assay with SK-MEL-28 melanoma, 60.9%; with SK-MEL-2 melanoma, 69.4%; in the assay on EKVX NSCLC, 48%. For the same molecule, the growth was 37.2% in the assay with SN12C renal; 76.9% in the assay with UO-31 renal; 77% in the assay on TK-10 renal; 45.6% in the assay on ACHN renal; 60.3% in the assay on CAKI-1 renal; 91.8% in the assay with A498 renal. Further, the growth in the assay on CCRF-CEM leukemia was 56.4%; in the assay on MOLT-4 leukemia, 40.3%.
Turning to `O=C(c1ccc(O)cc1)C1[C@H](c2ccccc2Br)[C@@H](c2ccccc2)NC12C(=O)Nc1ccc(Br)cc12` (stereo not given in full), the growth in the assay on HCT-15 colon was 36.8%; in the assay with HT29 colon it was 26.8%; in the assay with SNB-75 CNS, 31.5%; in the assay on SNB-19 CNS it was 53.4%; in the assay with U251 CNS, 26.5%; in the assay with PC-3 prostate it was 23.3%. For the same molecule, the growth with SK-MEL-5 melanoma is 56.9%; in the assay on UACC-62 melanoma, 42.3%; in the assay with LOX IMVI melanoma it was 15.8%; in the assay with SK-MEL-28 melanoma, 77.7%; in the assay with SK-MEL-2 melanoma it was 38.1%; in the assay on EKVX NSCLC, 32%. Moreover, the growth is 15.1% in the assay on SN12C renal; 35.8% in the assay on UO-31 renal; 76.2% with TK-10 renal; 37.9% with ACHN renal; 24.1% in the assay on CAKI-1 renal; 80.5% with A498 renal. Moreover, the growth is 31.4% with CCRF-CEM leukemia and 11% with MOLT-4 leukemia.
For the molecule `COc1cc2c3c(n(CCCN4CCOCC4)c(=O)c2cc1OC)-c1nc2c(cc1C3=O)OCO2`, the growth in the assay on HCT-15 colon was 41.5%; in the assay on HT29 colon, 7.3% (active); in the assay on SNB-75 CNS, 49.9%; in the assay with SNB-19 CNS, 15%; in the assay with U251 CNS, -18.9% (active); in the assay with PC-3 prostate, 43.6%. Further, the growth in the assay with SK-MEL-5 melanoma is -6.78% (active); in the assay on UACC-62 melanoma it was -8.82% (active); with LOX IMVI melanoma, -76.6% (active); in the assay on SK-MEL-28 melanoma, 66.1%; with SK-MEL-2 melanoma it was 111%; with EKVX NSCLC it was 48.8%. Besides, the growth in the assay on SN12C renal was 8.3% (active); in the assay with UO-31 renal, 15.3%; with TK-10 renal it was 79.5%; with ACHN renal, -11.7% (active); in the assay with CAKI-1 renal it was 6.77% (active); in the assay with A498 renal, 76.9%. Further, the growth is 14.4% in the assay on CCRF-CEM leukemia and 24.7% in the assay with MOLT-4 leukemia.
Regarding `CCCn1c(=O)c2[nH]c(-c3ccc(OCc4nc5ccccc5[nH]4)cc3)nc2n(CCC)c1=O`, the growth was 63.2% in the assay with HCT-15 colon; 61.2% with HT29 colon; 34.9% in the assay with SNB-75 CNS; 37.1% in the assay on SNB-19 CNS; 2.91% (active) in the assay on U251 CNS; 77.3% in the assay on PC-3 prostate. For the same molecule, the growth in the assay on SK-MEL-5 melanoma is 44.6%; with UACC-62 melanoma, 35.5%; in the assay with LOX IMVI melanoma, -2.38% (active); in the assay on SK-MEL-28 melanoma, 102%; in the assay on SK-MEL-2 melanoma it was 81.6%; with EKVX NSCLC it was 55.7%. Further, the growth in the assay on SN12C renal is 2.85% (active); in the assay on UO-31 renal, 35.7%; in the assay with TK-10 renal, 17.4%; in the assay on ACHN renal, 32.4%; in the assay with CAKI-1 renal, 39.1%; with A498 renal, -10.5% (active). Moreover, the growth in the assay with CCRF-CEM leukemia was 87.8%; with MOLT-4 leukemia it was 70.7%.
Turning to `N#Cc1c(-c2ccc(Cl)cc2)cc(-c2ccccc2)nc1OCc1ccccc1`, the growth with HCT-15 colon was 36.1%; in the assay on HT29 colon it was 65%; in the assay with SNB-75 CNS, 74.7%; in the assay with SNB-19 CNS it was 89.8%; in the assay on U251 CNS, 60.2%; in the assay with PC-3 prostate it was 40.1%. In addition, the growth in the assay with SK-MEL-5 melanoma is 54%; with UACC-62 melanoma it was 62.3%; with LOX IMVI melanoma it was 65.7%; in the assay with SK-MEL-28 melanoma, 86%; in the assay with SK-MEL-2 melanoma, 76%; with EKVX NSCLC, 52.6%. In addition, the growth was 87.8% in the assay on SN12C renal; 65.6% in the assay on UO-31 renal; 97.8% in the assay with TK-10 renal; 75% in the assay on ACHN renal; 73.8% with CAKI-1 renal; 118% in the assay with A498 renal. Moreover, the growth is 79.9% with CCRF-CEM leukemia and 47.8% with MOLT-4 leukemia.
